This is a sample that favours compounds with a hit; in the whole collection about 2.5% have one here.
ABCB6 inh MLPCN: inhibitors of human ABC transporter ABCB6; fluorescence ratio to DMSO, % at 10 µM; actives 0.19% (n = 360,000); Q9NP58; K562-ABCB6 porphyrin accumulation, flow cytometry, 1 h; stronger effect = lower value;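 active = fluorescence ratio to DMSO below 75%, the collection mean minus 3 SD; inconclusive = too few cells collected in the well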;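 also: signal is porphyrin accumulated inside mitochondria; lower ratio means ABCB6 inhibition with less porphyrin fluorescence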
Target sequence (Q9NP58 whole entry, looked up): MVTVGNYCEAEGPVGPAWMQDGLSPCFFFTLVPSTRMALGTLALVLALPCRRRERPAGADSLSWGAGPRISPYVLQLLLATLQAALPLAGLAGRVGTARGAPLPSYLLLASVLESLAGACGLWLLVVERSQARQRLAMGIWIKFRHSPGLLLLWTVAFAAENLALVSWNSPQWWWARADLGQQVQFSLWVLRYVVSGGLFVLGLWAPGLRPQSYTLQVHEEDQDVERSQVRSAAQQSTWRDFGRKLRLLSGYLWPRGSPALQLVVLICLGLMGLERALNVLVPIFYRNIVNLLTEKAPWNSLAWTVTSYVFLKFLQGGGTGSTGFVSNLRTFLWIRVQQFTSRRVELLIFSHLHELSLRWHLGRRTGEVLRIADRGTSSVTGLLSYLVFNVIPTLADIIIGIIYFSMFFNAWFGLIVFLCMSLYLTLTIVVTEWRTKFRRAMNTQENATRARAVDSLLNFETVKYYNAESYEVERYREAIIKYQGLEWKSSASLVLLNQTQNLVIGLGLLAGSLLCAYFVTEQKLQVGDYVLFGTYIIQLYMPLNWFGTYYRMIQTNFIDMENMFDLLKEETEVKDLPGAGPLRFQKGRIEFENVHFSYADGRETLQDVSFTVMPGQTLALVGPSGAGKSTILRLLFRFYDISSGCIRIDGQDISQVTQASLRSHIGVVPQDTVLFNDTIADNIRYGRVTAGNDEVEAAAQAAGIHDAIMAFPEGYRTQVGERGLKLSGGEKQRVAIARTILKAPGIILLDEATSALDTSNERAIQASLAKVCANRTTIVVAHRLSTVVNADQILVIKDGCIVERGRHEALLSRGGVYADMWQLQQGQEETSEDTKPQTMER
rCAG RNA binder: molecules binding r(CAG) RNA repeats | AID 651821 | inhibition, % at 3 µM | actives 1.3% (n = 370,000) | r(CAG) RNA repeat, TO-PRO-1 dye displacement fluorescence;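 active = inhibition above the plate cutoff, the mean of all test compounds on that plate plus 3 SD, cut at about 35% in these data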;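 also: higher means more dye released from RNA so lower well fluorescence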
Exocytosis inh: lytic granule exocytosis inhibition | TALL-104 LAMP-1 surface exposure, flow cytometry; cells stimulated with thapsigargin and PMA | inhibition, % at 10 µM | actives 0.66% (n = 360,000);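 active = inhibition above about 55%, limit read from the data; inconclusive = no clear call, values can overlap the other calls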
PG9 Ab binder: small molecules binding HIV-1 gp120 antibody PG9. TR-FRET gp120-PG9 antibody binding. inhibition, % at 6.7 µM. actives 0.43% (n = 360,000). AID 624416; in the data active = inhibition above about 8.5%
PG9 binder conf: confirmation of small molecules binding HIV-1 gp120 antibody PG9 | inhibition, % at 6.7 µM | TR-FRET PG9 antibody binding, biochemical | shares compounds with PG9 Ab binder | actives 90% (n = 1,500); in the data active = inhibition above about 9%
PGV04 Ab binding: counter-screen for PG9 binders: binding control antibody PGV04; shares compounds with PG9 Ab binder; TR-FRET PGV04 antibody-gp120 binding, biochemical; inhibition, % at 6.7 µM; actives 95% (n = 1,500); in the data active = inhibition above about 9.5%
PG9 bind DR: PG9 antibody binding, dose response; shares compounds with PG9 Ab binder; TR-FRET PG9 antibody-gp120 binding inhibition; IC50, µM; 95 tested, under 10 active; in the data active = IC50 below about 10 µM
PGV04 DR counter: binds control antibody PGV04 in PG9 counter-screen. shares compounds with PG9 Ab binder. TR-FRET binding to control antibody PGV04. IC50, µM. actives 20% (n = 95). AID 651937
PG126 binding DR: binds control antibody PG126 in PG9 counter-screen; actives 20% (n = 95); IC50, µM; shares compounds with PG9 Ab binder; TR-FRET binding to antibody PG126, counterscreen; AID 651939
A number is an active result; n = inactive; u = inconclusive; x = not tested or not shown. Rule as the data show it, unless noted: active = IC50 below about 9 µM; inactive = the rest.

SMILES | ABCB6 inh MLPCN | rCAG RNA binder | Exocytosis inh | PG9 Ab binder | PG9 binder conf | PGV04 Ab binding | others
CCCn1nc(NS(C)(=O)=O)c2cc3cccc(C)c3nc21 | n | n | n | n | x | x
COc1ccccc1C(=O)Nc1ccc2c(C)cc(=O)oc2c1 | n | n | n | 17 | 20 | 30
O=C(Nc1nnc(SCc2ccccc2)s1)c1cc2c(s1)CCCC2 | n | n | n | 9.7 | 21 | 17 | PG9 bind DR=n;PGV04 DR counter=n;PG126 binding DR=n
Cc1ccc(-c2c3c([nH]c(=S)c2C#N)CCCC3)o1 | n | n | n | 16.1 | 8.7 | n | PG9 bind DR=n;PGV04 DR counter=n;PG126 binding DR=n
CCCCNC(=O)N1CCCC(C(=O)c2cc(C)c(OC)c(C)c2)C1 (configuration not stated) | n | n | n | n | x | x
Nn1c(SCC(=O)Nc2ccc(OCc3ccccc3)cc2)nnc1-c1cc(-c2ccccc2)n[nH]1 | x | n | x | x | x | x
Cc1nc(=S)c2ccccc2[nH]1 | n | n | n | n | x | x
Cc1sc2ncnc(N3CCC(C(=O)Nc4nnc(CC(C)C)s4)CC3)c2c1C | n | n | n | 14 | 42 | 54
Nc1cc(Cl)ccc1C(=O)OCC(=O)NC1CCCCC1 | n | n | n | 30.5 | 29.4 | 41.4
CCOC(=O)c1cc(-c2ccc(C)cc2)nc2nc(SC)[nH]c(=O)c12 | n | n | n | 24 | 33 | 34
COc1ccc2nc(SC)c(C#N)cc2c1 | n | n | n | 13 | 26 | 58
CCCCC[C@@H](C)N1C[C@@H](COCc2ccccc2)Oc2cc(N3CC[C@@H](O)C3)ccc2S1(=O)=O | n | n | n | n | x | x
O=C(CSc1ncnc2c1oc1ccccc12)Nc1cccc(Cl)c1 | n | n | n | 81 | 81 | 94
COc1ccccc1NC(=O)CCS(=O)(=O)c1ccc2c(c1)NC(=O)C(C)S2 (configuration not stated) | n | x | n | x | x | x
OCCNc1ncnc2c1ncn2[C@H]1CN(Cc2ccco2)C[C@@H](CO)O1 | n | n | n | n | x | x
CC(=O)c1sccc1NC(=O)c1ccccc1C(=O)O | n | n | n | 36 | 39 | 47
CN(C)CCCNc1ncnc2sc(-c3ccccc3)cc12 | n | n | n | n | x | x
Cc1cccc(C)c1NC(=O)Cn1c(=O)c2cccn2c2ccccc21 | n | n | n | n | x | x
CCc1ccccc1NC(=O)c1nnn(CC(=O)Nc2cccc(C)c2)c1N | n | n | n | n | x | x
COc1cc(C(=O)NCc2ccc(-c3nc4ccccc4s3)cc2)cc(OC)c1OC | n | n | n | 10 | 19 | 29
Nc1[nH]c(C(=O)c2ccc(Cl)cc2)c(-c2ccc(Br)cc2)c1C(=O)c1c[nH]c2ccc(F)cc12 | x | n | x | n | x | x
Nc1cc(=O)[nH]c(SCCSc2ccccc2)n1 | n | n | n | n | x | x
CC(C(=O)NCc1ccco1)n1nc(-c2ccccc2)c2cc(Cl)ccc21 (configuration not stated) | n | n | n | 9.9 | 14 | 22
CC1CCc2nc3ccc(S(=O)(=O)N4CCC(C(=O)O)CC4)cc3c(C(=O)O)c2C1 (configuration not stated) | n | n | n | n | x | x
CC(=O)NC(CSc1cc(C)nc2ccc(Br)cc12)C(=O)O (configuration not stated) | n | n | n | 21 | 34 | 50
SMILES | ABCB6 inh MLPCN | rCAG RNA binder | Exocytosis inh | PG9 Ab binder | PG9 binder conf | PGV04 Ab binding | others
O=S1(=O)N[C@H](Cc2ccccc2)COc2cc(N3CCCC3)ccc21 | x | n | x | x | x | x
CCOC(=O)[C@]12CCC=C1N(Cc1ccccc1)C(=O)[C@H](CC(=O)NCCC(C)C)C2 | n | n | n | n | x | x
Cc1ccsc1C(=O)Nc1ccc(O)c(-c2nc3ccccc3s2)c1 | n | n | n | 51 | 58 | 78
CC(=O)Nc1cc(=O)c2cccnc2[nH]1 | n | n | n | n | x | x
Cc1cc(C)c(Cn2c(=O)n(CCCC(=O)NCc3ccco3)c(=O)c3sccc32)c(C)c1 | n | n | n | 18.5 | 21.3 | 25.5
NS(=O)(=O)c1ccc(CCNC(=O)c2ccc(-c3ccccc3)cc2)cc1 | n | n | n | 12 | 21 | 14 | PG9 bind DR=n;PGV04 DR counter=n;PG126 binding DR=n
O=C(CCS(=O)(=O)c1ccccc1)Nc1ccc(-c2nc3ccccc3s2)c(O)c1 | n | n | n | 26 | 22 | 51

Source: PubChem BioAssay
